# In PubChem BioAssay (NCI):
# Compounds without any hit were thinned out: in the full panel of roughly 79,000, 15% have a hit. Unmarked numbers belong to inactive results. Calls of active or inactive are those of the source. Cut-off read from the data, not from the text of the source: active = growth inhibition above about 70%; inactive = the rest.
# Experiments:
# [1] = NCI Yeast Anticancer Drug Screen. Data for the rad50 strain (AID 155);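 note: 0% = growth of vehicle-only cultures of the same strain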; conditions: S. cerevisiae rad50 strain growth inhibition, stronger effect = higher value
# Method in brief: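 A DNA repair-deficient yeast mutant serves as the test organism; compound-induced growth inhibition is calculated against vehicle-treated cells.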
# [2] = NCI Yeast Anticancer Drug Screen. Data for the mec2-1 strain (AID 157); conditions: S. cerevisiae mec2-1 strain, stronger effect = higher value
# Method in brief: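 Vehicle-treated cultures served as reference for growth inhibition of compound-exposed mec2-1 yeast.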
# [3] = NCI Yeast Anticancer Drug Screen. Data for the sgs1 mgt1 strain (AID 161);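 note: 0% = growth of cultures given vehicle only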; conditions: S. cerevisiae sgs1 mgt1 strain, stronger effect = higher value
# Method in brief: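 Test agents were incubated with a DNA-repair-mutant yeast strain. Growth was then read and compared against vehicle-treated controls.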
# [4] = NCI Yeast Anticancer Drug Screen. Data for the cln2 rad14 strain (AID 165);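 note: 0% = growth equal to vehicle treated cultures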; conditions: S. cerevisiae cln2 rad14 strain, stronger effect = higher value
# Method in brief: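 Each compound was tested on cln2 rad14 yeast. Inhibition of growth was calculated against vehicle-exposed controls.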
# [5] = NCI Yeast Anticancer Drug Screen. Data for the bub3 strain (AID 167); conditions: S. cerevisiae bub3 mutant strain, stronger effect = higher value
# Method in brief: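 Inhibition values come from growth of compound-treated mutant yeast normalised to vehicle-treated controls.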
# [6] = NCI Yeast Anticancer Drug Screen. Data for the mlh1 rad18 strain (AID 175); conditions: S. cerevisiae mlh1 rad18 strain growth inhibition, stronger effect = higher value
# Method in brief: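 Vehicle-treated cultures served as the reference for growth inhibition in a yeast strain carrying DNA damage repair alterations exposed to each compound.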
# [7] = at 5.0 µM (retest, dose inferred, filed as 0.5)
# [8] = at 50.0 µM (retest, dose inferred, filed as 5.0)
Compound,"growth inhibition [1, 7] [%]","growth inhibition [1, 8]",growth inhibition ([1]; at 50.0 µM),"growth inhibition [2, 7] [%]","growth inhibition [2, 8]",growth inhibition ([2]; at 50.0 µM),"growth inhibition [3, 7] [%]","growth inhibition [3, 8]",growth inhibition ([3]; at 50.0 µM),"growth inhibition [4, 7] [%]","growth inhibition [4, 8]",growth inhibition ([4]; at 50.0 µM),"growth inhibition [5, 7] [%]","growth inhibition [5, 8]",growth inhibition ([5]; at 50.0 µM),"growth inhibition [6, 7] [%]","growth inhibition [6, 8]",growth inhibition ([6]; at 50.0 µM)
CCOc1c(N=Nc2ccccc2Cl)c(-c2ccccc2)nn1C(=S)S,-1,20%,52.7%,-4,24%,57.6%,-2,-70%,28.8%,-7,27%,48.5%,3,64%,78.5% (active),-2,31%,42.9%
N=C(N)SCc1cc(Cl)cc(Cl)c1O,8,20%,55.2%,4,-6%,-1.85%,1,1%,16%,-18,-72%,-2%,-14,-19%,-9.35%,-5,42%,80.2% (active)
O=Nc1c(O)c2ccccc2c2ccc([N+](=O)[O-])cc12,21,64%,69.8%,48,95% (active),84.8% (active),35,87% (active),91.7% (active),12,52%,42.9%,20,65%,85.2% (active),37,90% (active),88% (active)
CC(CC=NCCN=CCC(C)CC(C)(C)C)CC(C)(C)C (stereo not given),16,-2%,97.9% (active),-3,3%,68.3%,5,45%,91.3% (active),0,10%,30.1%,-6,3%,96.3% (active),1,20%,98.4% (active)
c1c2c(cc(-n3nnc4c3CCCCCC4)c1-n1nnc3c1CCCCCC3)CCCCCC2,30,30%,89.4% (active),26,26%,90.5% (active),23,23%,89.5% (active),17,17%,91.1% (active),7,7%,90.4% (active),27,27%,87.3% (active)
CC/C(=N\OC(=O)Nc1ccccc1)c1ccc(OC(=O)Nc2ccccc2)cc1,4,22%,60.5%,-7,58%,55%,2,46%,76.8% (active),-4,7%,49.6%,1,48%,33.1%,2,24%,76.1% (active)
CC(c1ccc2ccccc2c1)c1c(F)cccc1C(=O)O (stereo not given),2,50%,98.7% (active),0,54%,98.3% (active),0,12%,97.2% (active),-4,64%,98.6% (active),-9,41%,97.6% (active),-16,61%,98.5% (active)
O=[N+]([O-])c1ccc(N/N=C/CCCCCCCCCCBr)c([N+](=O)[O-])c1,-4,-3%,24.8%,-2,1%,10.4%,-5,0%,2.4%,-4,-6%,9.15%,-5,1%,50.3%,-1,-2%,21.4%
CCOC(=O)C(=Cc1ccc(C(=O)OC)cc1)C(=O)OCC,10,58%,82.2% (active),11,86% (active),75.2% (active),-2,63%,75.3% (active),38,80% (active),69.5%,12,93% (active),77.2% (active),14,88% (active),62.8%
O=C(N/C(=C\c1ccc(Cl)cc1)c1nc2ccccc2s1)c1ccccc1,34,95% (active),98.3% (active),32,97% (active),98.1% (active),54,97% (active),98.8% (active),15,96% (active),98% (active),30,97% (active),96.7% (active),28,95% (active),97.8% (active)
